Results from PubChem BioAssay (NCI).
The panel holds about 83,000 compounds, 20% with a hit somewhere; the sample as a whole holds those more often.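 Compound tested at a single concentration for 48 hours in 96-well plates; a percent growth value below 10 was scored as active.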 Unmarked numbers belong to inactive results. Calls of active or inactive are those of the source.

How the values were obtained:
Assay in all cases: NCI-60 one-dose screen, 48 h (100 = growth as untreated, 0 = no growth, -100 = all killed)
Details in all cases: 10 µM unless noted
SR leukemia = tested on: SR leukemia
RPMI-8226 leukemia = tested on: RPMI-8226 leukemia
OVCAR-8 ovarian = tested on: OVCAR-8 ovarian
OVCAR-5 ovarian = tested on: OVCAR-5 ovarian
OVCAR-4 ovarian = tested on: OVCAR-4 ovarian
SK-OV-3 ovarian = tested on: SK-OV-3 ovarian
IGROV1 ovarian = tested on: IGROV1 ovarian
OVCAR-3 ovarian = tested on: OVCAR-3 ovarian
HS 578T breast = tested on: HS 578T breast
NCI/ADR-RES ovarian = tested on: NCI/ADR-RES ovarian
T-47D breast = tested on: T-47D breast
BT-549 breast = tested on: BT-549 breast
MDA-MB-435 melanoma = tested on: MDA-MB-435 melanoma
SW-620 colon = tested on: SW-620 colon
MCF7 breast = tested on: MCF7 breast
HCT-116 colon = tested on: HCT-116 colon
HCC-2998 colon = tested on: HCC-2998 colon
KM12 colon = tested on: KM12 colon

Row | Compound | growth (SR leukemia) | growth (RPMI-8226 leukemia) | growth (OVCAR-8 ovarian) | growth (OVCAR-5 ovarian) | growth (OVCAR-4 ovarian) | growth (SK-OV-3 ovarian) | growth (IGROV1 ovarian) | growth (OVCAR-3 ovarian) | growth (HS 578T breast) | growth (NCI/ADR-RES ovarian) | growth (T-47D breast) | growth (BT-549 breast) | growth (MDA-MB-435 melanoma) | growth (SW-620 colon) | growth (MCF7 breast) | growth (HCT-116 colon) | growth (HCC-2998 colon) | growth (KM12 colon)
1 | c1cc(OCCN2CCCC2)ccc1CNc1ccc2nc(CCC3CCCCC3)[nH]c2c1 | 7.84% (active) | -8.82% (active) | 43% | 67.5% | 56.7% | 99.3% | 46.3% | 49.6% | 44.1% | 85% | -11.5% (active) | 82.5% | -50.7% (active) | 8.87% (active) | 3.44% (active) | 15.3% | 19.7% | 52.5%
2 | CNC(=O)c1cc(Oc2ccc3c(c2)sc2nc(-c4ccc(Cl)c(C(F)(F)F)c4)cn23)ccn1 | 41.6% | 33.9% | 52.5% | 100% | 65% | 78% | 86.3% | 74.2% | 80.3% | 60.9% | 25.7% | 45.9% | 65.8% | 68.6% | 36.8% | 41% | 80.5% | 82.6%
3 | CN(C)CCC(=O)C1CC1 | 97.3% | 101% | 106% | 100% | 108% | 110% | 92.3% | 105% | 111% | 98.3% | 97.6% | 99.7% | 105% | 102% | 108% | 96.1% | 103% | 109%
4 | Nc1cc(Br)cc2c1[nH]c(=O)c1ccccc12 | 90.7% | 96.1% | 86.2% | 92.3% | 84.2% | 105% | 114% | 94.4% | 91.6% | 91.7% | 79.6% | 86.9% | 113% | 94.7% | 53.2% | 96.8% | 104% | 104%
5 | CCOC(=O)c1cn2ncnc(Oc3ccc(NC(=O)NC4CC4)c(Cl)c3)c2c1C | 77.5% | 61.3% | 98.6% | 108% | 53.2% | 111% | 87.6% | 107% | 100% | 90.3% | 71.9% | 96.1% | 96.4% | 97.1% | 90.5% | 95.1% | 101% | 102%
6 | c1cc(OCCCCCOc2cccc(-c3nc4ccccc4[nH]3)c2)cc(-c2nc3ccccc3[nH]2)c1 | -24.8% (active) | -47.1% (active) | 15.7% | 1.07% (active) | 8.16% (active) | 23.9% | 10.8% | 16.8% | 25.3% | 0.274% (active) | 12.2% | 6.65% (active) | 8.32% (active) | 12.7% | -2.42% (active) | 7.44% (active) | 14.2% | 8.91% (active)
7 | O=C(Nc1ncc(Cc2ccccc2)s1)c1sc2ccccc2c1Cl | 16% | 28% | 27.8% | 41.8% | 68.1% | 28.8% | 33.1% | -30.6% (active) | 13.5% | 16.1% | 19.3% | 62.3% | -65.2% (active) | 20.4% | 14.4% | 24.8% | 17.6% | 12.5%
8 | O=C(NCCNC(c1ccccc1)C(NCCNC(=O)c1ccccc1)c1ccccc1)c1ccccc1 (stereo unspecified) | 50.2% | 90.1% | 78.9% | 83.8% | 91.3% | 99.9% | 82.4% | 116% | 115% | 76.6% | 97.8% | 96.4% | 114% | 57.8% | 70.7% | 53.8% | 105% | 100%
9 | COc1cccc(-c2cn3nc(-c4cn(C)c5ccccc45)sc3n2)c1 | 24.9% | 97% | 101% | 91.4% | 93.6% | 93.6% | 92.8% | 99.2% | 85.7% | 94.3% | 89.9% | 102% | 36.5% | 89.7% | 79.5% | 91.7% | 93.5% | 72.6%
10 | COc1ccccc1/C=C/C(=O)Nc1ccc(F)cc1 | 95% | 85.4% | 100% | 108% | 86.8% | 81.5% | 83.2% | 104% | 104% | 101% | 75.4% | 108% | 94% | 103% | 64.4% | 88.1% | 111% | 91.3%
11 | CC(O)Cc1c[nH]c(=O)[nH]c1=O (stereo unspecified) | 93.8% | 117% | 92% | 109% | 115% | 29.3% | 116% | 99% | 103% | 104% | -19.1% (active) | 105% | 103% | 94.9% | 88.9% | 97.2% | 119% | 95.6%
12 | COCC(=O)Oc1cc(-c2ccc(C)cc2C)c(OC(=O)COC)c(-c2ccc(C)cc2C)c1 | 20.6% | 34.2% | 59.5% | 38.1% | 50.5% | 66.2% | 50.1% | 51.9% | 55% | 68.2% | 43.7% | 56.6% | 59.6% | 43.2% | 41% | 17.7% | 88% | 44.8%
13 | O=S(Nc1ccccc1)c1ccc(Cl)cc1 (stereo unspecified) | 78.8% | 99.3% | 100% | 109% | 95.5% | 109% | 105% | 112% | 84.6% | 106% | 90.7% | 110% | 90.4% | 86.8% | 101% | 92.1% | 95.4% | 109%
14 | CN1CC(c2ccc(Br)cc2)C(C(=O)c2ccc(Br)cc2)C12C(=O)Nc1ccccc12 (stereo unspecified) | 68.1% | 62.3% | 83.8% | 82.1% | 63.6% | 80.8% | 62.6% | 79.3% | 89.3% | 58.9% | 49.5% | 100% | 78.9% | 72% | 62.4% | 39.7% | 84.5% | 75%
15 | O=CCCCOCc1ccccc1 | 96% | 100% | 103% | 101% | 98.6% | 99.9% | 101% | 110% | 92.9% | 97.4% | 102% | 103% | 107% | 100% | 91.7% | 105% | 94.2% | 102%
16 | Cc1ccc2nc(-c3ccc(C(=O)N/N=C/c4ccc([N+](=O)[O-])cc4)cc3)[nH]c2c1 | 92% | 95.6% | 105% | 96.5% | 107% | 109% | 91.3% | 115% | 105% | 106% | 91.1% | 106% | 102% | 106% | 88.3% | 103% | 105% | 97.6%
17 | COC(=O)c1c2c(c[n+]([O-])c1C)C(=O)C=C(NCc1ccccc1)C2=O | -10.3% (active) | -22.6% (active) | -60.4% (active) | -90% (active) | -98.8% (active) | -87.6% (active) | -66.9% (active) | -68.7% (active) | -15.5% (active) | -12.1% (active) | -47.7% (active) | -87.3% (active) | -86.5% (active) | -78.9% (active) | -57.3% (active) | -79.5% (active) | -89.5% (active) | -83.2% (active)
